Drawing on PubChem BioAssay AID624417 (National Center for Advancing Translational Sciences (NCATS), 2012), this text covers Potency for 80 compounds.

The whole screen tested about 410,000 compounds, of which about 6,400 (1.6%) were called active. Entries that show only a call come without a potency. Inconclusive results (about 20%) are left out. Calls follow the shape of the dose curve; as a rule, active = well fitted inhibition curve with a large enough effect; inconclusive = small, poorly fitted or top-dose-only effect; inactive = no such curve, though single readings can be large or run the other way. The full list was thinned out, with actives kept by preference.
Potency is read from the fitted curve at half-maximal effect.

Glucagon-like peptide 1 receptor (Homo sapiens), sequence (P43220 whole entry, looked up): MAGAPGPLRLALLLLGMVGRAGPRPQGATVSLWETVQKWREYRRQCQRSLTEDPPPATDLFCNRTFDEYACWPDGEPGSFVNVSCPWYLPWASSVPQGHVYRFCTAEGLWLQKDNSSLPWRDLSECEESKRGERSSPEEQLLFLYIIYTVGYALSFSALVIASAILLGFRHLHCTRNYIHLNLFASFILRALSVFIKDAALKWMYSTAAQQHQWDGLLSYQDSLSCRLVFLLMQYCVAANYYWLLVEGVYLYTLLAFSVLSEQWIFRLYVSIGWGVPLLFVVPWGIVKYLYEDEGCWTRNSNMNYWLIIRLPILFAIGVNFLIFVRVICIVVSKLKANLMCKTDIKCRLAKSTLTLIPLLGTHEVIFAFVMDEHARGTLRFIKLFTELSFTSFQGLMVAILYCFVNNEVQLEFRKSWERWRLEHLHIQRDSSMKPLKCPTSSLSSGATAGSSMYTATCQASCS

This assay has as its target Glucagon-like peptide 1 receptor (Homo sapiens) (UniProt P43220). In words: qHTS of GLP-1 Receptor Inverse Agonists (Inhibition Mode). Also: nearly all actives have a fitted effect of over 55% in size. Conditions: HEK293 GLP-1R CRE-luciferase, luminescence, 24 h; series mostly up to 38.3 µM. From the text:
The overall goal of this project was to develop a novel assay for discovering small molecule ligands for class B1 G protein-coupled receptors (GPCRs). Very few agonists (or inverse agonists in inhibition mode) with generally weak activity for this entire group of physiologically important receptors are known to date. To establish proof-of-principle that this critical bottleneck can be overcome with a suitable screening approach, our studies focused on the class B1 receptor for glucagon-like peptide-1 (GLP-1R), a potential therapeutic target for diabetes and neurodegenerative disease. The assay was developed using a cell-based functional readout. Toward this goal, stably transfected HEK293 cell clones were established that co-express (i) a cAMP-responsive luciferase reporter gene, and (ii) constitutively active GLP-1R that upon ligand interaction inhibit (inverse agonists) the luciferase activity. In addition, two control cell lines were developed: (i) one that express only the cAMP-responsive reporter gene to enable initial exclusion of GLP-1R independent effects of candidate probes; and (ii) one with the reported gene cloned with another constitutively active orphan receptor GPR119 to enable exclusion of GLP-1R independent inhibitor effects of candidate inverse agonists. To that end, this assay was optimized for 1536-well format and screened against the MLSMR. […] NIH Molecular Libraries Probe Production Network [MLPCN] NIH Chemical Genomics Center [NCGC] Grant: NS064851 PI Name: Martin Beinborn, Tufts Medical Center
Six ul of cell suspension (200 cells/uL in DMEM + 10% Nu serum + 1% pen-strep) is dispensed in a white solid 1536-well plate. The plates are incubated for 12 hours at 37 deg C at 5% CO2 followed by addition of 23 nL compounds. After 24 hr incubation at 37 deg C and 5% CO2, 3 uL of luciferase assay detection reagent is added. A luminescence read is obtained on the PerkinElmer Viewlux after 12 min incubation at room temperature.
Regarding `O=C1NCN(c2ccccc2)C12CCN(C(c1cccs1)c1nnnn1C1CCCCC1)CC2` (stereo not given), the Potency result was “inactive”.
In the case of `O=Cc1cn(Cc2ccc(F)cc2Cl)c2ccccc12` it was 10 µM (active); in that of `CC1C(=O)OC2CCN3CC=C(COC(=O)C(C)(O)C1(C)O)C23` (stereo not given), “inactive”; in that of `O=P(OC1=CCCCC1)(c1ccccc1)c1ccccc1`, “inactive”.
Regarding `CC(=O)C1(O)CCC2C3CCC4=C(Cl)C(=O)CCC4(C)C3CCC21C` (stereo not given), the Potency entry was “inactive”.
With `CCC1(CC(C)c2ccccc2)C(=O)NC(=O)NC1=O` (stereo not given), the Potency entry was “inactive”.
Consider `COC(=O)C1=C(c2cccc(OCc3ccccc3)c2)C[C@@H]2CC[C@H]1N2C(=O)NCc1ccc(Br)cc1`, for which the Potency was 12.6 µM (active).
In the case of `CC(=O)c1ccc(-c2ccc(Cn3c(C)nc4cc(N)c(C)nc43)cc2)cc1` it was “inactive”; in that of `CC12CCC(O)CC1CCC1C2CCC2(C)C(C(=O)CC(O)C(F)(F)F)CCC12` (stereo not given), “inactive”.
Regarding `CCN1C(=O)NC(=O)C2(CCCC2)C1=O`, the Potency entry is “inactive”.
For `CCOC(=O)c1cccc(C2=C(CNC(=O)c3ccncc3)[C@H]3CC[C@@H](C2)N3Cc2ccccc2)c1`, the Potency result was “inactive”.
Turning to `CSCCC(c1nnnn1C(C)(C)C)N1CCC(n2c(=O)[nH]c3ccccc32)CC1` (stereo not given), the Potency result was “inactive”.
Turning to `COC1C(O)C(C)OC(OC2CCC3(C=O)C(CCC4C3CCC3(C)C(C5=CC(=O)OC5)CCC43O)C2)C1O` (stereo not given), the Potency entry was “inactive”.
The entry for `CCOc1ccc(CC(=O)NCCc2csc3nc(-c4ccccc4F)nn23)cc1` is “inactive”; for `CCOC(=O)[C@]12Cc3ccccc3[C@H]1N(C1CCCCC1)C(=O)c1cc(OC)ccc12` it is 5.62 µM (active); for `Cc1ccc(OC(=O)N(C)C[C@@H]2OCc3cnnn3CCCC(=O)N([C@H](C)CO)C[C@@H]2C)cc1` it is “inactive”.
On to `Cc1ccc(CN2CCCC(C(=O)c3ccc4c(c3)OCO4)C2)cc1C` (stereo not given), for which the Potency was 11.2 µM (active).
As to `CC(=O)NCC1=C(c2ccc3ccccc3c2)C[C@@H]2CC[C@H]1N2Cc1ccco1`, the Potency result is “inactive”.
Turning to `COC1=CC=C2[C@H]3Cc4ccc(OC)c5c4[C@@]2(CCN3C)C1O5` (stereo not given in full), the Potency entry was “inactive”.
In the case of `CC1=C(C(=O)Nc2ccccc2)S(=O)(=O)CCO1` it was 10 µM (active); in that of `CC1CCCN1CCC(C(N)=O)(c1ccccc1)c1ccccc1` (stereo not given), “inactive”; in that of `O=c1c2ccccc2nc(/C=C/c2ccc(F)cc2)n1-c1ccccc1O`, “inactive”.
On to `COC(=O)C1=C(c2ccccc2OCc2ccccc2)C[C@@H]2CC[C@H]1N2C(=O)NCc1ccc(OC)cc1`, for which the Potency result was “inactive”.
With `CCOC(=O)C1(Cc2ccc(Cl)cc2)CCN(C(C)CCn2cccn2)CC1` (stereo not given), the Potency is 7.94 µM [GLP-1R form is constitutively active] (active).
On to `O=C(NC1CCCCC1)N1Cc2cc(N3CCCCC3)ccc2-n2nncc2C1`, for which the Potency entry was “inactive”.
In the case of `Cc1ccc(S(=O)(=O)N(C)c2ccc(C(=O)NCC3(N(C)C)CCCCC3)cc2)cc1` it was 3.16 µM [GLP-1R form is constitutively active] (active); in that of `CCC(=O)OC(Cc1ccccc1)(c1ccccc1)C(C)CN(C)C` (stereo not given), “inactive”; in that of `COc1ccc(NC(=O)c2cn(CCC#N)nc2-c2ccc([N+](=O)[O-])cc2)cc1`, “inactive”.
With `C=C(C)C1(CCCC)C(=O)NC(=S)NC1=O`, the Potency result was “inactive”.
In the case of `CCOC(=O)CNC(=O)N1Cc2cc(N3CCCCC3)ccc2-n2nncc2C1`, the Potency result was “inactive”.
Regarding `C[C@]12CCC3C(CC[C@H]4[C@H](O)[C@H](O)CC[C@]34C)C1CC[C@@H]2O` (stereo not given in full), the Potency entry is “inactive”.
In the case of `COC(=O)CN(CCCl)P1(=O)OCCCN1CCCl` (stereo not given), the Potency entry was “inactive”.
Regarding `COC(=O)C[C@H]1CC[C@H]2NC[C@@H](O)COC[C@@H]2O1`, the Potency result is “inactive”.
Take `Cn1cc(/C=C/c2nc3ccccc3c(=O)n2-c2ccccc2)c2ccccc21`: the Potency entry is “inactive”.
In the case of `C[C@]12CCCCC1=CC(=O)C1C2CC[C@@]2(C)C1C[C@@H](F)[C@@H]2O` (stereo not given in full), the Potency result was “inactive”.
With `COc1ccc2c(c1)NP(=S)(c1ccccc1)N2` (stereo not given), the Potency entry is “inactive”.
As to `O=c1c2ccccc2nc(CBr)n1-c1ccc(Cl)cc1`, the Potency result is “inactive”.
With `O=C(CN1CCCCC1)Nc1ccc(Br)cc1C(=O)c1ccccc1Cl`, the Potency is 10 µM [GLP-1R form is constitutively active] (active).
Take `COC(=O)C1=C(c2ccc(OCc3ccccc3)cc2)C[C@@H]2CC[C@H]1N2C(=O)NCc1cccc(F)c1`: the Potency is 4.47 µM (active).
`O=C(C1CCN(S(=O)(=O)c2ccc(Br)s2)CC1)N1CCN(c2ccccc2)CC1`: the Potency result is “inactive”.
In the case of `Oc1ccc2c3c1OC1[C@H](O)CC[C@@]4(O)[C@@H](C2)N(CC2CC2)CC[C@]314` (stereo not given in full), the Potency result was “inactive”.
For `S=C(NCCc1ccccc1)N1Cc2cc(N3CCOCC3)ccc2-n2nncc2C1`, the Potency entry was “inactive”.
Take `CC1([N+](=O)[O-])COP(=O)(Nc2ccc(F)cc2)OC1` (stereo not given): the Potency entry was “inactive”.
Turning to `COC(=O)C1=C(c2ccc(F)cc2OCc2ccccc2)C[C@@H]2CC[C@H]1N2C(=O)NCc1ccc(Cl)cc1`, the Potency result is “inactive”.
For `COc1ccc(-c2nn(CCC#N)cc2C(=O)Nc2ccc(C(C)=O)cc2)cc1`, the Potency result was “inactive”.
For the compound `COc1ccc(C(=O)C2CCCN(Cc3ccc(C)s3)C2)cc1OC` (stereo not given), the Potency result is “inactive”.
In the case of `CCCCOc1ccc(C(=O)N2CC(=O)Nc3ccc(Br)cc3C2c2ccc(F)cc2)cc1` (stereo not given), the Potency was 10 µM [GLP-1R form is constitutively active] (active).
`C[C@H]1CN([C@@H](C)CO)C(=O)CCCn2nncc2CO[C@H]1CN(C)C(=O)Oc1ccccc1`: the Potency entry was “inactive”.
In the case of `CC1=C(C(=O)Nc2ccccc2)SCCO1` it was “inactive”.
For the compound `CC(=CCOc1ccc2ccc(=O)oc2c1)C1=CC(=O)C(C)(C)O1`, the Potency is 2.24 µM (active).
In the case of `Clc1ccc(Cl)c(Oc2ccc(Oc3nc(Cl)ccc3Cl)cc2)n1` it was “inactive”; in that of `CC12CCC3C(CCC4CC(=O)CCC43C)C1CC(=NO)C2=O` (stereo not given), “inactive”.
Turning to `CC(=O)Nc1cc(-c2cccc(CO)c2)cn2c(-c3cccc(C(F)(F)F)c3)cnc12`, the Potency entry was “inactive”.
In the case of `CC(C)CN1Cc2cc(N3CCCCC3)ccc2-n2nncc2C1` it was “inactive”; in that of `O=C1C2CCN(CC2)C1(CO)CO`, “inactive”; in that of `COc1cccc(C(=O)Nc2ccc(-c3cc(C(F)(F)F)nn3-c3ccccc3)cc2)c1`, 7.94 µM [GLP-1R form is constitutively active] (active).
In the case of `Cc1ccsc1C(=O)C1CCCN(Cc2ccc(O)cc2)C1` (stereo not given) it was “inactive”; in that of `COc1ccc(NC(=O)N2Cc3ccccc3-n3nncc3C2)cc1`, “inactive”; in that of `O=C1C2(Cl)C3(Cl)C4(Cl)C(Cl)(Cl)C5(Cl)C3(Cl)C1(Cl)C5(Cl)C24Cl` (stereo not given), 4.47 µM (active).
The entry for `CCn1cc(CN2CCCC(C(=O)c3cccc(C(F)(F)F)c3)C2)cn1` (stereo not given) is “inactive”; for `CC1CNCCN1c1ccc(Cl)cc1` (stereo not given) it is “inactive”.
Take `C[C@H]1CN([C@@H](C)CO)C(=O)CCCn2nncc2CO[C@H]1CN(C)C(=O)Oc1cccc2ccccc12`: the Potency result was “inactive”.
Consider `COC(=O)C1=C(c2ccc(-c3ccccc3)c(F)c2)C[C@@H]2CC[C@H]1N2C(=O)NCc1ccc(F)cc1`, for which the Potency entry was “inactive”.
For the compound `COc1ccc(C2C=C(C)Oc3c2c(=O)oc2ccccc32)cc1OC` (stereo not given), the Potency result is “inactive”.
The entry for `Cc1nc2ccc(N3CCN(C)CC3)cc2nc1C` is “inactive”; for `COc1ccc(C2CC(c3cccs3)=NN2c2nc(C)c(C(C)=O)s2)cc1OC` (stereo not given) it is “inactive”.
Regarding `COc1cccc(-c2nc3ccc(N4CCN(C)CC4)cc3[nH]2)c1`, the Potency was 1.12 µM (active).
Regarding `O=C1NC(=O)C(CCOc2ccccc2)(CCc2ccccc2)C(=O)N1`, the Potency result is “inactive”.
In the case of `O=C(COC(=O)c1ccccc1)Nc1ccc(Cl)cc1C(=O)c1ccccc1` it was “inactive”; in that of `O=c1c2ccccc2[nH]c(=S)n1-c1cccc(Cl)c1`, “inactive”; in that of `CC=C(C)C(=O)OC1CCN2CC=C(COC(=O)C(O)(C(C)OC)C(C)(C)O)C12` (stereo not given), “inactive”.
Regarding `COc1cc(C(=O)N2Cc3ccc(Br)cc3-n3nncc3C2)cc(OC)c1OC`, the Potency result is “inactive”.
The figure for `O=c1c2ccccc2nc(/C=C/c2ccco2)n1-c1ccccc1O` is 11.2 µM (active).
`O=C(CCN1CCCCC1)NCC(=O)Nc1ccc(Br)cc1C(=O)c1ccccc1`: the Potency entry is “inactive”.
`COc1cc(-n2c(=S)[nH]c3ccc(C)cc3c2=O)c(Cl)cc1Cl`: the Potency is 12.6 µM (active).
Regarding `CC1CC=CCC12C(=O)NC(=S)NC2=O` (stereo not given), the Potency entry is “inactive”.
As for `c1ccc(N2Cc3ccccc3-n3nncc3C2)nc1`, the Potency entry is “inactive”.
Take `CCC(C)(O)C(=O)OC1C(=O)OC2CC3C(C)=CC(=O)C(O)C3(C)C3C4(O)OCC23C1C(C)C4O` (stereo not given): the Potency result was “inactive”.
Regarding `COC(=O)C1=C(c2ccc(OCc3ccccc3)cc2)C[C@@H]2CC[C@H]1N2C(=O)NCc1ccc(Cl)cc1`, the Potency entry is “inactive”.
For `O=C1NC(=O)C(Cc2ccccc2)C(=O)N1`, the Potency entry is “inactive”.
